# PMC4336329 (PLoS ONE, 2015)
# Hit rate of the full screen: of about 310,000 compounds, about 14,000 (4.5%) showed an effect of 50% or more. The effect is printed as a negative number. Many of the other results were omitted from the sample, so strong results are more common in it than they were.
# Target: human ether-à-go-go-related gene (hERG) potassium channel (human, UniProt Q12809)
# Assay: primary screen, population patch clamp on CHO cells stably expressing hERG; higher = less effect of the substance
# 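Further: peak tail current of the secondary pulse compared with the same well before compound.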
# Sequence of human ether-à-go-go-related gene (hERG) potassium channel (Q12809 whole entry, looked up): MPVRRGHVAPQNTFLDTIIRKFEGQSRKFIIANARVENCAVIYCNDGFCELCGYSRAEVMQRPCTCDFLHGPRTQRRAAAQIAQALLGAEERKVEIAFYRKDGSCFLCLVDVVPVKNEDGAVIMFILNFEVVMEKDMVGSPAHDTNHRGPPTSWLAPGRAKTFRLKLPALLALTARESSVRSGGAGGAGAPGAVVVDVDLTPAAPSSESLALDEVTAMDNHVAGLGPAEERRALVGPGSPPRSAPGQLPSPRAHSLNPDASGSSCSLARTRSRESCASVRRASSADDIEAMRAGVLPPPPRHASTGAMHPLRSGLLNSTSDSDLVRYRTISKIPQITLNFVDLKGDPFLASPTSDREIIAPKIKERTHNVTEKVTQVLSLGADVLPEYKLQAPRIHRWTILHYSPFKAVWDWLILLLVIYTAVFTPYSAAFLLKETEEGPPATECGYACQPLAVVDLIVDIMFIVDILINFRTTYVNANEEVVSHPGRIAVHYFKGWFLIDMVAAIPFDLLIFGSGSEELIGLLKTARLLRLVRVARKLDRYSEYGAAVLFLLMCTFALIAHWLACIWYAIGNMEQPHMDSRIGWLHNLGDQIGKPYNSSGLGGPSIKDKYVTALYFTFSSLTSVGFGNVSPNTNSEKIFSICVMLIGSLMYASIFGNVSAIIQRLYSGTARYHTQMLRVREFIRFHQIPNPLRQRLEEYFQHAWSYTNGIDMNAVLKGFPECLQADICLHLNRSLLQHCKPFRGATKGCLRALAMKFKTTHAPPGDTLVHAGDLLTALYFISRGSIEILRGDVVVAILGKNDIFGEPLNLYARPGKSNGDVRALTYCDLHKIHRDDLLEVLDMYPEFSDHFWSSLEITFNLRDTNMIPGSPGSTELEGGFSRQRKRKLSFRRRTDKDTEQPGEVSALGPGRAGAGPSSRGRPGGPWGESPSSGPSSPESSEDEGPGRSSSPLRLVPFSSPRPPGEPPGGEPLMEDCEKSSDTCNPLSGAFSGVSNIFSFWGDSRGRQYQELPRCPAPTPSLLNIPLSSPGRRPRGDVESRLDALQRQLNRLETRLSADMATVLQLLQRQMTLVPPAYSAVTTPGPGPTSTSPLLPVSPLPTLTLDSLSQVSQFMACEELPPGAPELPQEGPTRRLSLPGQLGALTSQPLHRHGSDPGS
row,SMILES,"hERG current change (%, negative = inhibition) at 10uM [%]"
1,Cc1ccc(OCC(O)CN2CCN(c3ccccc3)CC2)cc1 (stereo not drawn),-38.6
2,CCOC(=O)c1cnc2ccc(OC)cc2c1NCCc1ccc(OC)c(OC)c1,-76.6
3,CC(=O)c1ccc(NC(=O)CN2CCC(NC(=O)C3CCCCC3)CC2)cc1,-6.72
4,CN(C)c1ccc(C(=O)c2ccc(N(C)C)c(N)c2)cc1N,-3.79
5,CN(C)CCN(C(=O)c1ccc(S(=O)(=O)N(C)c2ccccc2)cc1)c1nc2cc3c(cc2s1)OCO3.Cl,-2.57
6,COCCN1CN(S(=O)(=O)c2ccccc2)c2nc3ccccc3nc21,-16.7
7,COc1ccc(COC(=O)C2=C(C)NC(=O)NC2c2cccc(OC)c2OC)cc1 (stereo not drawn),5.25
8,O=C(CN1CCN(c2ccc(O)cc2)CC1)Nc1ccc(-c2ccccc2)cc1,-5.1
9,CN1CCc2c(sc(NC(=O)CS(=O)(=O)c3ccc(F)cc3)c2C(N)=O)C1.Cl,-58.8
10,c1ccc(CN=C2NN=C(c3cc4ccccc4o3)CS2)cc1,-16.3
11,COc1cccc(-c2nn3c(-c4cccc(C)c4)nnc3s2)c1,17.5
12,O=C(Cc1ccc([N+](=O)[O-])cc1)N1CCN=C1SCc1ccccc1,-7.33
13,Cc1ccc(C(OCCN(C)C)c2cccc(C(F)(F)F)c2)cc1.O=C(O)/C=C\C(=O)O (stereo not drawn),-58.6
14,Cc1ccc(CCNC(=O)c2nn(C)c3c2CS(=O)(=O)c2ccccc2-3)cc1,-39.7
15,CCN1CCN(C(c2ccccc2)c2sc3nc(C)nn3c2O)CC1 (stereo not drawn),-9.32
16,CNC(=S)N(CCc1cccc(C)c1)Cc1cc2cc(OC)c(OC)cc2[nH]c1=O,-16.7
17,O=C(CN1CCN(S(=O)(=O)c2ccc(Cl)cc2)CC1)NC1CCCC1,-50.2
18,CCN1CCN(c2ccc(S(=O)(=O)N3CCCCC3)cc2NC(=O)c2ccccc2)CC1,-46
19,COc1cc(-c2nnc3n(CCc4ccccc4)c(=O)c4ccccc4n23)cc(OC)c1OC,-19.7
20,O=C(CCCN1C(=O)c2ccccc2C1=O)Nc1cccnc1,-2.46
21,CN(CC(=O)Nc1ccccn1)S(=O)(=O)c1ccc(Cl)cc1,-9.34

row,SMILES,"hERG current change (%, negative = inhibition) at 10uM [%]"
1,Cc1ccc(Cl)cc1NC(=O)COC(=O)C1CC1,-5.31
2,Clc1ccc(-n2cccc2CN2CCc3c([nH]c4ccccc34)C2c2ccccn2)nc1 (stereo not drawn),-77
3,Cc1cc(C)n(CC(=O)N2CCCC(N3CCN(Cc4ccc5c(c4)OCO5)CC3)C2)n1 (stereo not drawn),-14.2
4,Cc1ccc(Nc2ncnc(N)n2)cc1,9.24
5,Clc1ccc(C(c2ccccc2)N2CCN(c3ccccn3)CC2)cc1 (stereo not drawn),-5.64
6,CN(C)C(=S)Nc1ccc([N+](=O)[O-])cc1,-0.053
7,O=C(CC1(c2ccc(Cl)cc2)C2CC3CC(C2)CC1C3)NCCO (stereo not drawn),-7.17
8,CC(C)=CCN1CCN(Cc2cccnc2)CC1CCO (stereo not drawn),-1.24
9,CCN(CC)C(=O)CC(c1ccc(N(C)C)cc1)c1c(O)cc(OC)cc1OC (stereo not drawn),18.7
10,CC(C)(O)c1ccc2c(c1)CCC1C(C)(C(=O)O)CCCC21C (stereo not drawn),4.17
11,CCOC(=O)C1CCN(CCCSc2ccc(C)cc2)CC1.Cl,-71
12,COc1ccc(CC(=O)N2CCN=C2SCc2cccc([N+](=O)[O-])c2)cc1,-5.33
13,CN(C)S(=O)(=O)c1ccc(Cl)c(NC(=O)COC(=O)C2CCCO2)c1 (stereo not drawn),5.01
14,Cc1ccccc1NC(=S)N(Cc1cccnc1)Cc1ccccc1Cl,-11.6
15,Cc1ccccc1-c1cccc([C@@H]2C[C@H]3CN(Cc4cccnc4)C(=O)[C@]34CCCN24)c1,-59
16,C[n+]1cn(Cc2ccc(C#N)cc2)c2ccccc21.[Cl-],2.75
17,Br.CC(C)O.Cc1ccc(-c2csc(Nc3ccccc3)[n+]2CCc2ccccc2)cc1,20.5
18,CC(C)C(=O)N1CCN(c2ccc(NC(=O)c3ccc4c(c3)OCCO4)cc2Cl)CC1,-15
19,CCOc1ccc(S(=O)(=O)Nc2cccc(OC)c2)cc1,-25
20,CCC(=O)c1ccc2ncccc2c1,12.2
21,CCCCN(CC)Cc1c(C)[nH]c2ccccc2c1=O,-20.7
